Publication PMC7862700, “An all-to-all approach to the identification of sequence-specific readers for epigenetic DNA modifications on cytosine”

How the values were obtained:
Test in all cases: DAPPL (digital affinity profiling via proximity ligation, sequencing); 10 mM Tris-HCl pH 7.5, 50 mM NaCl, 1 mM DTT, 4% glycerol, room temperature, 30 min; GST-TFs on glutathione beads, 16-mer random dsDNA library, 0.1% formaldehyde crosslink after washing; high values mean tight binding
Details in all cases: protein: recombinant; tags: N-terminal GST; dsDNA, one strand shown
[1] = target: T1, GABPA (Homo sapiens, UniProt Q06546 1-454)
T1 sequence: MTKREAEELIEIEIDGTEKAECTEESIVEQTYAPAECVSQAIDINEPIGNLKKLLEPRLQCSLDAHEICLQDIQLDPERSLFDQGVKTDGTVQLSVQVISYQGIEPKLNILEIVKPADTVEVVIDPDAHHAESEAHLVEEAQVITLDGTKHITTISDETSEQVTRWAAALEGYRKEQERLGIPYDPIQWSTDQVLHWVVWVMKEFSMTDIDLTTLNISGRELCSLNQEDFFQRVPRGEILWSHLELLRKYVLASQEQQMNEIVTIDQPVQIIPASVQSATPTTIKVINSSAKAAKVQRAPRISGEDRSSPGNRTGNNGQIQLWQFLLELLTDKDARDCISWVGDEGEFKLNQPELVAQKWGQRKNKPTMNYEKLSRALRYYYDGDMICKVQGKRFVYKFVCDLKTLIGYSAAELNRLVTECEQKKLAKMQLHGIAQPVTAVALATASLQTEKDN
Method in brief: (§1)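 Binding signal is each hexamer's read frequency for a factor divided by its frequency in the tag-only sample. The factors were GST-fused human transcription factors from yeast, captured on glutathione beads, DNA-barcoded and pooled with that sample. Pools were incubated with 200 nmole of a random double-stranded 16-mer DNA library in Tris/NaCl/DTT/glycerol buffer at room temperature for 30 min, then washed, crosslinked with 0.1% formaldehyde, proximity-ligated with BsaI/T4 ligase (1 h, 37 °C), PCR-amplified and sequenced on an Illumina NextSeq500.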

[2] = target: T2, ERG (Homo sapiens, UniProt P11308 1-479)
T2 sequence: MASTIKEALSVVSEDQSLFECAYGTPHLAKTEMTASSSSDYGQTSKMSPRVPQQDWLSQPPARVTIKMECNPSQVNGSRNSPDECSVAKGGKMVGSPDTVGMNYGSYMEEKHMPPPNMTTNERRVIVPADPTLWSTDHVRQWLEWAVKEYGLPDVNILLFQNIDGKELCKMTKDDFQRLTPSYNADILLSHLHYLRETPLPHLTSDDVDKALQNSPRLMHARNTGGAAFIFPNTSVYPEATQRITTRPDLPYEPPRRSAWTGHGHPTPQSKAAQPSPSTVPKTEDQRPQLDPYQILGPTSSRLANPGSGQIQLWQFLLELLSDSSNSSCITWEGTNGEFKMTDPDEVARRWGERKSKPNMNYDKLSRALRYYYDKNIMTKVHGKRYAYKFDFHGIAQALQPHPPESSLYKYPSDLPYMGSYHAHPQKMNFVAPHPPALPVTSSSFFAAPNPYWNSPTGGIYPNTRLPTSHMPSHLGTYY
Method in brief: as §1

[3] = target: ELF1 (Homo sapiens, UniProt P32519 1-619)
Chain of ELF1 (P32519 whole entry): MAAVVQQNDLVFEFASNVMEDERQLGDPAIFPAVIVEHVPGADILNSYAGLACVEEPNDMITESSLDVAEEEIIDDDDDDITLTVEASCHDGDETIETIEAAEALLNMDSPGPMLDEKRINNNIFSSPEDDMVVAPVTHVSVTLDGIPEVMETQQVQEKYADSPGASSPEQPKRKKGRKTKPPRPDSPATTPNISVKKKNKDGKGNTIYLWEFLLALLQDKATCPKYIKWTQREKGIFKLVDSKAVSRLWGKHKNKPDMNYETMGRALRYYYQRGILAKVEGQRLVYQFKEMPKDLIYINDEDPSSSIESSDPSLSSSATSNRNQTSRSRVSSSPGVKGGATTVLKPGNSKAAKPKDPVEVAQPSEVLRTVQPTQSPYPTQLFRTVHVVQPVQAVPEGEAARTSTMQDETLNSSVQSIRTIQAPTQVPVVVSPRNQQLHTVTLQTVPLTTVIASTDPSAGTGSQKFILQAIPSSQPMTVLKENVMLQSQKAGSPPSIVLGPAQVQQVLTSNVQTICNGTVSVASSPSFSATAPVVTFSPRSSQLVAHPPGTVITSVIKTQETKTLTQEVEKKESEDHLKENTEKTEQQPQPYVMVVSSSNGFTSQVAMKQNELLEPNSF
Method in brief: as §1

[4] = target: ETV5 (Homo sapiens, UniProt P41161 1-510)
Chain of ETV5 (P41161 whole entry): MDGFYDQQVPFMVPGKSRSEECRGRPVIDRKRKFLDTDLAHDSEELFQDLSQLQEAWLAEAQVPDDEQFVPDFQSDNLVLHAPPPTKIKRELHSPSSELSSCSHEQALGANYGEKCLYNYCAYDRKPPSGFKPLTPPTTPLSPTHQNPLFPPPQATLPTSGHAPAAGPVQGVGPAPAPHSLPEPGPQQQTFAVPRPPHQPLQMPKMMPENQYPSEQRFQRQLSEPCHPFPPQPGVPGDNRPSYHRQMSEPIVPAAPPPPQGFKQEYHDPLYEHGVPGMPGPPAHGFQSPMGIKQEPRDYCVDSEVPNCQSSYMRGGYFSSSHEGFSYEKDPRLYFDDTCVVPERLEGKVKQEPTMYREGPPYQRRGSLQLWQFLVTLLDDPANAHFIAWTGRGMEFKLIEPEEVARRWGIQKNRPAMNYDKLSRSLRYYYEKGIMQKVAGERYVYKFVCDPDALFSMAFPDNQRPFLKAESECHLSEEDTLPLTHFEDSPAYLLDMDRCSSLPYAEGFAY
Method in brief: as §1

[5] = target: ELF4 (Homo sapiens, UniProt Q99607 1-663)
Chain of ELF4 (Q99607 whole entry): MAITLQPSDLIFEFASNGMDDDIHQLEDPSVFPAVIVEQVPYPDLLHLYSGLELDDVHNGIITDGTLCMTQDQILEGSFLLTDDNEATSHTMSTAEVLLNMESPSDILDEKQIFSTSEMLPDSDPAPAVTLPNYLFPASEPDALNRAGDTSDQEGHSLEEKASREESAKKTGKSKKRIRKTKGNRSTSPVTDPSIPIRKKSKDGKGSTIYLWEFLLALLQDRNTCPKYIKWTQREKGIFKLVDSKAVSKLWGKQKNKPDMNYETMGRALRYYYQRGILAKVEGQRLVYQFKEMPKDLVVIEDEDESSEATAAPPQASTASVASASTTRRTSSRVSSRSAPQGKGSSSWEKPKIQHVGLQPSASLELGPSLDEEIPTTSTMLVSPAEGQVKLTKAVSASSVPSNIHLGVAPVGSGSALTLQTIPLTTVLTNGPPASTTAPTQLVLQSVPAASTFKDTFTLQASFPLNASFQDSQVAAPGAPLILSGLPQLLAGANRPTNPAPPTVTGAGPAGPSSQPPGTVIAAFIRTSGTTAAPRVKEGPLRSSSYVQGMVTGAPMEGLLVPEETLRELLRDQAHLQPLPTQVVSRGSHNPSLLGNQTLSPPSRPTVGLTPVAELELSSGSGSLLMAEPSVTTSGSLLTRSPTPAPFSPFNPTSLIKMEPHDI
Method in brief: as §1

[6] = target: T3, ELK4 (Homo sapiens, UniProt P28324-2 1-405)
T3 sequence: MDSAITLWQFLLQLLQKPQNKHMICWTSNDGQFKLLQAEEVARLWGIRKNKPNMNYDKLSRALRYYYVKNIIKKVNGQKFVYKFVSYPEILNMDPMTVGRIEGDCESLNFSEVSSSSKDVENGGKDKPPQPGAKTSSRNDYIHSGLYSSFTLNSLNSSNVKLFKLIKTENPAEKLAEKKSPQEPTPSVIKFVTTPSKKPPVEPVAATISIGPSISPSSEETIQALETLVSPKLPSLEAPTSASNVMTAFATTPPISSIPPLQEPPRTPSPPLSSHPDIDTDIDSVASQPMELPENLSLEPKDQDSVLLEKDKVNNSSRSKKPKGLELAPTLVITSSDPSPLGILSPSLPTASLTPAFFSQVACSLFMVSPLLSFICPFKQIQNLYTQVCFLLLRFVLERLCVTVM
Method in brief: as §1

[7] = target: T4, ELK1 (Homo sapiens, UniProt P19419 1-428)
T4 sequence: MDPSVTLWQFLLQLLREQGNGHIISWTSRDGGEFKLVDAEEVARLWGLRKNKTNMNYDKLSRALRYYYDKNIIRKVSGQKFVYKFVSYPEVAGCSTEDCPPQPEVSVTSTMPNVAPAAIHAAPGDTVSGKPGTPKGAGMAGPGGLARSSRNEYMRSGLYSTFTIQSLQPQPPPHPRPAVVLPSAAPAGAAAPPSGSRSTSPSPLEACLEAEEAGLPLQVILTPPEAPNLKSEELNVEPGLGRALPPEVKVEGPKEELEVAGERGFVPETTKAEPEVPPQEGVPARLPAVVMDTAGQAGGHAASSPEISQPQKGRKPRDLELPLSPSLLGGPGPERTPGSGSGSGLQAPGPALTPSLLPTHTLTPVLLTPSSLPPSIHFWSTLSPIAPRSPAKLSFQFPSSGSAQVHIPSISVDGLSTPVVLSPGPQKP
Method in brief: as §1

[8] = target: SPIB (Homo sapiens, UniProt Q01892 1-262)
Chain of SPIB (Q01892 whole entry): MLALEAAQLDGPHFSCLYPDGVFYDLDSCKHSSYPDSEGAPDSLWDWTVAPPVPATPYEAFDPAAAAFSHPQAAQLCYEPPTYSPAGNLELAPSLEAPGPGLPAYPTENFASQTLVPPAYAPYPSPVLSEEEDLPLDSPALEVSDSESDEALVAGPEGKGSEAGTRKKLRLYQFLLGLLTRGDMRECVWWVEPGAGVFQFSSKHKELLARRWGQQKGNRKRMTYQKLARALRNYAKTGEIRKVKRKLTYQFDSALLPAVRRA
Method in brief: as §1

[9] = target: T5, ELF3 (Homo sapiens, UniProt P78545 1-371)
T5 sequence: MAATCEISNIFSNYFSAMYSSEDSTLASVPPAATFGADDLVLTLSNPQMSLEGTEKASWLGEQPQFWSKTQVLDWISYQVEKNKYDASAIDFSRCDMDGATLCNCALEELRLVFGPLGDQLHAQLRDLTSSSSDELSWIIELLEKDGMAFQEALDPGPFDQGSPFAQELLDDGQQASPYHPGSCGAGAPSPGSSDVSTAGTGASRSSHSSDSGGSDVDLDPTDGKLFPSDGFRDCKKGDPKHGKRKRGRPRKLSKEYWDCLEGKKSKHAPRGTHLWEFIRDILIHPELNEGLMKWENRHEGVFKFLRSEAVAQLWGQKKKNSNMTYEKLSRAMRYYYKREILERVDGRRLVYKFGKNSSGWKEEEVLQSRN
Method in brief: as §1

[10] = target: ETV1 (Homo sapiens, UniProt P50549 1-477)
Chain of ETV1 (P50549 whole entry): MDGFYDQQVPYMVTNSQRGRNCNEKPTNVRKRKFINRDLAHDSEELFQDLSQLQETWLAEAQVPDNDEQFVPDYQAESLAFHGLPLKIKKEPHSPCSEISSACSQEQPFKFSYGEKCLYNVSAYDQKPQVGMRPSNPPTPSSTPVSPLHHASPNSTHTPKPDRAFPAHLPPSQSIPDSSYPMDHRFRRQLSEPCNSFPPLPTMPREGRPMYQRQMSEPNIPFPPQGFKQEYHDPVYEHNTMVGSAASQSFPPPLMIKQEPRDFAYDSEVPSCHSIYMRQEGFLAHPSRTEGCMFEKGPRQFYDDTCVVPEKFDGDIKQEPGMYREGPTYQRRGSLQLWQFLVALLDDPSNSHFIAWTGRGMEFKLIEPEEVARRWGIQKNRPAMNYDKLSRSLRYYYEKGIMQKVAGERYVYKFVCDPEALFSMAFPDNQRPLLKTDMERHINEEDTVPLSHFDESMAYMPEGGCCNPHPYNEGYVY
Method in brief: as §1

[11] = target: T6, ERF (Homo sapiens, UniProt P50548 1-548)
T6 sequence: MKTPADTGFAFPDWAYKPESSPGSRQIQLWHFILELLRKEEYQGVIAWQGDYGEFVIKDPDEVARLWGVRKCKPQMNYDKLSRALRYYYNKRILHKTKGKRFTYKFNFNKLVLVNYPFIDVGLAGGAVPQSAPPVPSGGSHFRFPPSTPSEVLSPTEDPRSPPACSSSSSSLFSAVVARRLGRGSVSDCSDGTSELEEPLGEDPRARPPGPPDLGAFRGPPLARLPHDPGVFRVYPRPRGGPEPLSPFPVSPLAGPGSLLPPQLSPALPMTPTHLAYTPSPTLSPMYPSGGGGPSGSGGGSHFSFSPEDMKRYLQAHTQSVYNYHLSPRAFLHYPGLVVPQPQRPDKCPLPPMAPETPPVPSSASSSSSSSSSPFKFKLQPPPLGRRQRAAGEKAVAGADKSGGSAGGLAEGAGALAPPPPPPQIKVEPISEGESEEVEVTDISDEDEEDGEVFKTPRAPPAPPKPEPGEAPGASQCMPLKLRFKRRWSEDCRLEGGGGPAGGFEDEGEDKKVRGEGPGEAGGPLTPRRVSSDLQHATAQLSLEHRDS
Method in brief: as §1

[12] = target: T7, ETV3L (Homo sapiens, UniProt Q6ZN32 1-361)
T7 sequence: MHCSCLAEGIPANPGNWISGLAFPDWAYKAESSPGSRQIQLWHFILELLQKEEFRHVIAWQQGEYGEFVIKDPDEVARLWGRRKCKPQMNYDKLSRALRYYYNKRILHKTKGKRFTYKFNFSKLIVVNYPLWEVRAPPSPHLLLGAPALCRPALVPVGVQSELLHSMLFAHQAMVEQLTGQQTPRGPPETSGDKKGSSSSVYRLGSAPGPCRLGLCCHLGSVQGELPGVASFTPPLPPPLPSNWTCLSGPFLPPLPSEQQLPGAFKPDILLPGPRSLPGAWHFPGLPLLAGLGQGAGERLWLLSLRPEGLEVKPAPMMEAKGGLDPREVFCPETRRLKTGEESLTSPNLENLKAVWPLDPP
Method in brief: as §1

[13] = target: T8, ETV7 (Homo sapiens, UniProt Q9Y603 1-341)
T8 sequence: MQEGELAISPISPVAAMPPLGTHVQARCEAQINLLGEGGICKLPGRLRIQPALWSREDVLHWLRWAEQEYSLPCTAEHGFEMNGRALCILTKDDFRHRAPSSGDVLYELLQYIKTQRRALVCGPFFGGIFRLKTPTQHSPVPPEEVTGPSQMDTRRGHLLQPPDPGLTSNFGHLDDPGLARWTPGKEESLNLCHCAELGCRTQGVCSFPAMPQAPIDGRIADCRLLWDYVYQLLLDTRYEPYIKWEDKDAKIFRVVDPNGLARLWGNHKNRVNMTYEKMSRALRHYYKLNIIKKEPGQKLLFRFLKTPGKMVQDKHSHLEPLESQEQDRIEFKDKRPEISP
Method in brief: as §1

[14] = target: ETV6 (Homo sapiens, UniProt P41212 1-452)
Chain of ETV6 (P41212 whole entry): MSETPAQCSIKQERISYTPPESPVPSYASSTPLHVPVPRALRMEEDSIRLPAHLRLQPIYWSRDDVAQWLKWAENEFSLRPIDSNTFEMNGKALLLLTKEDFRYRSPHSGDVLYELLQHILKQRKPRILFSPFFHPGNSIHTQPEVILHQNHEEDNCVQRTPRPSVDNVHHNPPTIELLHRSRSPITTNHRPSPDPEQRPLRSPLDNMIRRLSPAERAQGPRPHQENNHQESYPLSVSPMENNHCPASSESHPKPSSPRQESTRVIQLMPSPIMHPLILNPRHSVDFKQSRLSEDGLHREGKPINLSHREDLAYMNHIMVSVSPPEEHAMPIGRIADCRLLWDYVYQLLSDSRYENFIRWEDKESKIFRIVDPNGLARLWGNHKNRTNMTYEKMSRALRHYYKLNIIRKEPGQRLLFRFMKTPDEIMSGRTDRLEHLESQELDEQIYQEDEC
Method in brief: as §1

| Sequence | binding signal [1] | binding signal [2] | binding signal [3] | binding signal [4] | binding signal [5] | binding signal [6] | binding signal [7] | binding signal [8] | binding signal [9] | binding signal [10] | binding signal [11] | binding signal [12] | binding signal [13] | binding signal [14] |
| --- | --- | --- | --- | --- | --- | --- | --- | --- | --- | --- | --- | --- | --- | --- |
| ACGCTC | 1.05 fold enrichment (6-mer frequency, TF over GST control) | 1.01 fold enrichment (6-mer frequency, TF over GST control) | 1.07 fold enrichment (6-mer frequency, TF over GST control) | 1.01 fold enrichment (6-mer frequency, TF over GST control) | 1.08 fold enrichment (6-mer frequency, TF over GST control) | 1.01 fold enrichment (6-mer frequency, TF over GST control) |  |  |  |  |  |  |  |  |
| GGGGCT | 1.11 fold enrichment (6-mer frequency, TF over GST control) | 1.01 fold enrichment (6-mer frequency, TF over GST control) | 1.04 fold enrichment (6-mer frequency, TF over GST control) | 1.04 fold enrichment (6-mer frequency, TF over GST control) | 1.1 fold enrichment (6-mer frequency, TF over GST control) | 1.14 fold enrichment (6-mer frequency, TF over GST control) | 1.09 fold enrichment (6-mer frequency, TF over GST control) | 1.03 fold enrichment (6-mer frequency, TF over GST control) | 1.01 fold enrichment (6-mer frequency, TF over GST control) | 1.11 fold enrichment (6-mer frequency, TF over GST control) | 1.06 fold enrichment (6-mer frequency, TF over GST control) | 1.22 fold enrichment (6-mer frequency, TF over GST control) | 1.06 fold enrichment (6-mer frequency, TF over GST control) | 1.04 fold enrichment (6-mer frequency, TF over GST control) |
